An excerpt weighted towards active compounds, which were near 4.2% of everything screened.
tim10-1 inh: growth inhibitors of tim10-1 mutant yeast, primary screen, luminescence, uHTS. S. cerevisiae tim10-1 ts strain growth, BacTiter-Glo, 24 h. inhibition, % at 20 µM. hit rate 2.2% among 330,000. AID 463190, 2010;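 active means inhibition of at least 40%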;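 further: mutant grown at 25 °C; 0% = DMSO wells with yeast and 100% = wells holding no yeast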
TIM10 inh: growth inhibitors of isogenic TIM10 control yeast, primary screen, counter-screen for tim10-1 yeast inhibitor project, luminescence, uHTS | S. cerevisiae TIM10 strain growth, BacTiter-Glo luminescence, 24 h | hit rate 1.4% among 330,000 | inhibition, % at 10 µM;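 active means inhibition of 40% or more at the single tested concentration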;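 further: wild-type TIM10 isogenic control strain grown at permissive 25 °C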
V-ATPase pHluor: regulators of yeast V-ATPase proton pumping, primary screen, pHLuorin cytosolic pH fluorescence; hit rate 0.37% among 350,000; S. cerevisiae; response, % at 10 µM; in the data active means response mostly above about 7.3%, no sharp cut-off; inactive means mostly below about 5.4%; further: actives read high
NALP1 inh: NALP1 inflammasome inhibitors in reconstituted yeast, colorimetric, S. cerevisiae, triplicate retest; S. cerevisiae NALP1/ASC/caspase-1 growth, X-gal OD620, 72 h; inhibition, % at 10 µM; hit rate 0.61% among 280,000; AID 2071, 2009; in the data active means inhibition mostly above about 24%, no sharp cut-off; inactive means mostly below about 32%
tim23-1 inh: growth inhibitors of tim23-1 mutant yeast, primary screen, luminescence, uHTS; S. cerevisiae tim23-1 growth, BacTiter-Glo luminescence, 24 h; inhibition, % at 20 µM; hit rate 1.3% among 330,000;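 active means growth inhibition of the mutant yeast at or above 50%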;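 further: temperature-sensitive mutant grown at 25 °C; plate controls were DMSO-treated mutant yeast for no effect and medium wells lacking yeast for full effect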
NALP3 yeast inh: NALP3 inflammasome inhibitors in reconstituted yeast, primary screen, luminescence, uHTS; inhibition, % at 10 µM; hit rate 0.39% among 330,000; AID 2825, 2010; Yeast reconstituted NLRP3/ASC/caspase-1, beta-gal luminescence, 24 h;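 active means inhibition of 50% or more; inactive means inhibition below 50%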;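 further: plate controls were induced DMSO wells for no effect and uninduced yeast grown without galactose for full effect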
tim10-1 conf: growth inhibitors of tim10-1 mutant yeast, confirmation, single concentration, luminescence, S. cerevisiae; shares compounds with tim10-1 inh; S. cerevisiae tim10-1 ts strain growth, BacTiter-Glo, 24 h; inhibition, % at 20 µM; hit rate 56% among 7,400;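 active means inhibition of yeast growth at or above a set limit in either of two repeat tests at 20 µM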;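 further: tim10-1 mutant grown at permissive 25 °C to find synthetic lethal compounds; 0% = DMSO yeast wells and 100% = medium wells without yeast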
* hit, by the source's call; . = no result shown.

SMILES	tim10-1 inh	TIM10 inh	V-ATPase pHluor	NALP1 inh	tim23-1 inh	NALP3 yeast inh	tim10-1 conf
COc1cccc(/C=N/Nc2nc(Nc3ccccc3)nc(-n3nc(C)cc3C)n2)c1O	45*	14	-1	-9	42	47	27
CC(Oc1ccccc1)C(=O)N1CCN=C1SCc1ccc(F)cc1 (centres undefined)	-7	-19	-2	.	5	8	.
Cn1c(=O)c2c(nc(SCCN3CCOCC3)n2Cc2cccc3ccccc23)n(C)c1=O	44*	23	-4	20	29	10	27
CC(=O)N1CCN(S(=O)(=O)c2cccc(C(=O)NNC(=O)c3ccc(Br)cc3)c2)CC1	.	.	4	.	.	.	.
CCc1nnc(NC(=O)CCC(=O)NC2CCCCCCC2)s1	3	8	-1	20	6	16	.
Cc1cccc(CNC(=O)c2ccc(NC(=O)C3=CSCCO3)cc2)c1	50*	16	-1	4	43	24	21
C=CCNc1sc(C(=O)c2ccccc2)c(N)c1-c1nc2ccccc2s1	40*	22	0	0	44	18	18
CCCC1=Nc2cc(C(=O)N3CCC(C(N)=O)CC3)ccc2Sc2ccccc21	-8	7	8	11	4	3	.
CN(c1ccccc1)C1CCCCC1NS(=O)(=O)c1ccc(Cl)cc1 (centres undefined)	50*	26	0	19	33	24	36*
O=S(=O)(N/N=C1/CCCc2ccccc21)c1ccc(Br)cc1	42*	36	4	8	28	-45	24
COc1ccc(Oc2nc(-c3ccccn3)ncc2OC)cc1	18	-13	0	14	-24	22	.
Cc1cc(Br)c(NC(=O)COC(=O)CC2CC3CCC2C3)c(Br)c1 (centres undefined)	10	3	0	.	32	-12	.
O=Cc1ccc(OC(=O)c2cc(Cl)nc3ccccc23)cc1	44*	14	6	35	27	5	21
CCOc1ccc(N2CC(C(=O)N3CCCc4ccccc43)CC2=O)cc1 (centres undefined)	41*	14	-1	21	35	8	20
Cc1ccc(C(=O)N2CCC3(CC2)Oc2ccc(F)cc2C(=O)C32CC(c3cccnc3)=NO2)s1 (centres undefined)	42*	-8	0	22	-2	12	25
Cc1c(C(=O)O)oc2c1ccc1ccccc12	2	-6	3	24	7	-1	.
CNC(=O)c1ccc(S(=O)(=O)c2ccc(Cl)cc2)c(NC(C)=O)c1	-5	-5	-1	15	0	17	.
Cc1cccc(CCNC(=O)c2cccc3c2C(=O)N(C2CCCCC2)C3)c1	52*	16	0	17	39	14	16
CCN1CCN(S(=O)(=O)c2ccc(Cl)c(C(=O)NCCc3ccccc3)c2)CC1	-16	-28	0	.	-37	4	.
CCN(CC)C(=O)Oc1ccc2c(=O)c(-c3ccccc3)coc2c1	54*	25	2	16	21	37	41*
Nc1ccccc1-c1nnc(-c2ccc(-c3ccccc3)cc2)o1	47*	31	-10	16	22	4	18
COc1ccc(Nc2nc(NN)nc(Nc3ccc(OC)cc3)n2)cc1	33	39	2	-3	45	22	.
COc1cccc(Oc2nc(-c3ccncc3)nc3ccccc23)c1	41*	22	-3	29	47	24	22
O=C(O)Cc1sc(Nc2cccc3ccccc23)nc1-c1ccc(Cl)cc1	2	11	0	8	6	-1	.
CCn1nc(NS(=O)(=O)c2ccc(C)cc2)c2cc3ccccc3nc21	44*	-9	-1	14	34	12	-9
SMILES	tim10-1 inh	TIM10 inh	V-ATPase pHluor	NALP1 inh	tim23-1 inh	NALP3 yeast inh	tim10-1 conf
Cc1csc(NC(=O)c2ccc(C)c(S(=O)(=O)N3CCOCC3)c2)n1	41*	19	.	8	12	-16	15
CC1=NN(C(N)=S)C(=O)C1N=Nc1cccc2ccccc12 (centres undefined)	.	.	.	8	.	.	.
CCc1ccc2c(CN3CCN(S(=O)(=O)c4ccccc4F)CC3)cc(=O)oc2c1	18	24	-1	.	37	21	.
Cc1nn(-c2nnc(NC3CCCCC3)nn2)c(C)c1Br	45*	22	0	13	37	32	34*
CC(C)(C)c1ccc(C(=O)NNc2cc(N3CCOCC3)nc(N3CCOCC3)n2)cc1	3	9	-1	8	3	-5	.
O=C1/C(=C/c2ccccc2F)SC(=S)N1CC(=O)N1CCCCC1c1cccnc1 (centres undefined)	45*	24	0	10	36	4	16
COc1ccc(C(NC(C)=O)c2cc(Cl)c3cccnc3c2O)cc1OC (centres undefined)	40*	16	0	-21	19	31	29
S=C1SCN(Cc2ccccc2)CN1Cc1ccco1	.	.	2	.	.	.	.
Cc1ccn2cc(-c3cccc(S(=O)(=O)N4CC(C)OC(C)C4)c3)nc2c1 (centres undefined)	41*	13	2	2	30	-17	8
CCc1cc(-c2n[nH]c(=S)n2-c2cccc(C)c2)cs1	43*	22	0	-12	36	14	30*
CCCN(CC(=O)Nc1ccc(F)c(F)c1F)C(=O)CN1C(=O)NC2(CCCCC2)C1=O	.	.	-1	.	.	.	.
Cc1cc(N2CCCC2)nc(N2C3CCC2CC(O)(c2ccc(F)cc2)C3)n1 (centres undefined)	0	12	.	14	3	19	.
CC(C)=NOC(=O)c1ccc(-c2ccccc2)cc1	54*	39	2	42	42	38	42*
Cc1ccc(Nc2nc(N)nc(CN3CCN(c4ccccc4)CC3)n2)cc1Cl	45*	22	7	23	45	17	21
CCn1c(COc2cccc(C)c2)nnc1SCC(=O)CC(=O)Nc1ccccc1OC	48*	19	-7	0	21	11	13
Cc1nn(C(=O)c2ccc3c(c2)OCO3)c(N)c1-c1ccccc1	41*	18	1	29	40	33	10
CCc1nc(C)cn1S(=O)(=O)c1ccc([N+](=O)[O-])cc1	17	6	-3	-4	20	12	.
Cc1ccc(-c2cc(C(=O)Nc3cccnc3)c3ccccc3n2)s1	42*	28	3	6	35	13	13
